Assay results published in PubChem BioAssay (NCI).
The panel holds about 83,000 compounds, 20% with a hit somewhere; the sample as a whole holds those more often.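 The test compound was applied at a single concentration to cells in 96-well plates for 48 hours, and percent growth was recorded.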 Values without a mark were called inactive. Active and inactive are the calls of the source. How the source made its calls: active means growth percent below 10; inactive means the rest.

How the values were obtained:
Assay in all cases: NCI-60 one-dose screen, 48 h (100 = growth as untreated, 0 = no growth, -100 = all killed)
NCI-H226 lung = details: 10 µM unless noted
NCI-H322M lung = details: 10 µM unless noted
HOP-92 NSCLC = details: 10 µM unless noted
NCI-H522 lung = details: 10 µM unless noted
HT29 colon = details: 10 µM unless noted
UACC-62 melanoma = details: 10 µM unless noted
EKVX NSCLC = details: 10 µM unless noted
TK-10 renal = details: 10 µM unless noted
ACHN renal = details: 10 µM unless noted
CAKI-1 renal = details: 10 µM unless noted
MOLT-4 leukemia = details: 10 µM
RPMI-8226 leukemia = details: 10 µM unless noted
HS 578T breast = details: 10 µM unless noted
T-47D breast = details: 10 µM unless noted
HOP-62 NSCLC = details: 10 µM unless noted
A549/ATCC NSCLC = details: 10 µM unless noted
UO-31 renal = details: 10 µM unless noted
COLO 205 colon = details: 10 µM
OVCAR-3 ovarian = details: 10 µM unless noted

Row | Structure (SMILES) | growth (NCI-H226 lung) | growth (NCI-H322M lung) | growth (HOP-92 NSCLC) | growth (NCI-H522 lung) | growth (HT29 colon) | growth (UACC-62 melanoma) | growth (EKVX NSCLC) | growth (TK-10 renal) | growth (ACHN renal) | growth (CAKI-1 renal) | growth (MOLT-4 leukemia) | growth (RPMI-8226 leukemia) | growth (HS 578T breast) | growth (T-47D breast) | growth (HOP-62 NSCLC) | growth (A549/ATCC NSCLC) | growth (UO-31 renal) | growth (COLO 205 colon) | growth (OVCAR-3 ovarian)
1 | CC12CCC3C(CC=C4CC(O)CCC43C)C1C/C(=C\N1CCOCC1)C2=O (stereo unspecified) | 93.2% | 113% | 91.3% | 83.3% | 105% | 104% | 96.1% | 96% | 99.6% | 91% | 106% | 102% | 114% | 96% | – | – | – | – | –
2 | CC1(CF)NC(=O)NC1=O (stereo unspecified) | 119% | – | 84.4% | 122% | – | 96.8% | 104% | 128% | – | 122% | 98.4% | 108% | 108% | – | 107% | 113% | – | – | –
3 | C=C=[CH][Sn]([c]1ccccc1)([c]1ccccc1)[c]1ccccc1 | -40.4% (active) | -15.6% (active) | – | -69.4% (active) | -72.1% (active) | -62.3% (active) | -32.7% (active) | -74.7% (active) | – | -40.4% (active) | – | -17.5% (active) | 27% | -36.7% (active) | – | -58.7% (active) | -84.3% (active) | – | –
4 | O=C(CCc1ccco1)NC1CCN(CC2(c3ccc(Cl)cc3)CCC2)CC1 | – | 34.7% | -21.9% (active) | -22.2% (active) | 10.5% | 17% | – | -0.211% (active) | – | – | -11.7% (active) | -5.13% (active) | 28.7% | 15.4% | 39.3% | 8.74% (active) | 10.7% | -30% (active) | 13.9%
5 | Oc1c(Br)cc(Br)cc1Br.[Cu+2] | – | 88.3% | 90.5% | 88.7% | 104% | 109% | – | 117% | 105% | 104% | 92.1% | – | 109% | 119% | 121% | – | – | 108% | 109%
6 | COc1ccc(NP2(=O)OCC(C)(N)CO2)cc1 (stereo unspecified) | 105% | – | 94.8% | 92.5% | 98.7% | 99.9% | 120% | 93.2% | 96.6% | – | 82.2% | – | 109% | 78.5% | – | 93.6% | 75.6% | – | –
7 | CN(Cc1cccnc1)N=O | 92.3% | – | 95.3% | 89.9% | 102% | – | 99.9% | – | 103% | – | 102% | 102% | 89% | 90.7% | – | 94.5% | 84.7% | 105% | 101%
8 | CC(C)(C)[Si](C)(C)OC1[C@@H](O[Si](C)(C)C(C)(C)C)[C@@H](CNC(=O)NC(=O)CF)O[C@H]1n1cnc2c(NC(=O)Nc3ccccc3)ncnc21 (stereo partly specified) | – | 104% | 48.5% | – | 25.6% | 76.6% | – | – | 71.8% | 85.6% | -13.4% (active) | 24.6% | 29.5% | 71.9% | 87.1% | 26.2% | 77.5% | 84.4% | –
9 | n1nc(-c2nonc2-c2nn[nH]n2)n[nH]1 | – | – | 104% | 101% | 107% | 107% | 96.3% | 110% | 115% | 98.8% | 110% | 96.5% | – | 105% | 112% | 95.2% | 92.5% | – | 150%
10 | CCC[CH2][Sn]([CH2]CCC)([CH2]CCC)[O]C(=O)c1ccc(Cl)cc1Cl | – | -86.5% (active) | -84.6% (active) | -73.3% (active) | -64.7% (active) | -95.4% (active) | -65% (active) | -90.5% (active) | -100% (active) | – | -16.6% (active) | -29.7% (active) | -38.3% (active) | -58.3% (active) | -82.2% (active) | -79.9% (active) | -86.9% (active) | -68.8% (active) | -98.3% (active)
